The nature of assay [1]: circadian clock period modulators, cell-based, LOPAC library, luminescence reporter (AID 2774).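 Also: values are relative to mean of DMSO wells on each plate.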 The conditions noted are these: circadian reporter cells, at 7 µM, actives lie on both sides.
Assay [2] has as its system Hepatitis C virus NS3 helicase. The assay is described as follows: HCV NS3 helicase inhibitors, primary screen, biochemical, fluorescence polarization, LOPAC1280 library (AID 687035; in the data active = inhibition above about 37%). The conditions noted are these: Purified HCV NS3 helicase, Cy5-dT15 ssDNA binding fluorescence polarization; stronger effect = higher value; concentration not given here.
Assay [3] can be described thus: Cy5 fluorescence quenching or enhancement artefacts, artefact control for HCV NS3 helicase inhibitor project, biochemical, LOPAC1280 (AID 687037). The conditions noted are these: Cy5-DNA-NS3h complex fluorescence interference counterscreen. A general note: Counterscreens check selectivity or assay interference.
Assay [4] deals with Aerobactin synthetase IucA (Klebsiella pneumoniae, hypervirulent). The assay is described as follows: IucA enzyme inhibition, biochemical, LOPAC library, absorbance readout (AID 1346212).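 Also: 100% = no compound wells and 0% = no enzyme wells.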 The settings on record: IucA enzyme assay, absorbance (OD) readout; stronger effect = lower value;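 tested at 8 µM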.
Assay [5] is described as follows: sensitizers of A549 cells to miR-34 induction, primary screen, imaging, A549 dox-inducible miR-34, nuclei and caspase counts (AID 1347080;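 active = compounds whose cell count with miR-34 switched on is under 0.7 times the count with it off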). The settings on record: A549 miR-34 inducible, Hoechst nuclei count, 48 h.
Assay [6] is described as follows: phospholipid biosynthesis inhibitors in animal cells, primary screen, cell-based, LOPAC library, screen 4 (AID 1347384). The conditions noted are these: phospholipid biosynthesis inhibition screen, at 10 µM.
A short description of assay [7]: viability rescue of complex I mutant cybrids, primary screen, cell-based, galactose medium, ATP luminescence (AID 1645843;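 active = z-score of at least 1.8 in each of two replicates, scored against plate mean and spread of sample wells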;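 also: positive z means more ATP and so rescue of galactose-driven cybrid death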). The conditions noted are these: complex I mutant cybrid cells, 72 h, stronger effect = higher value.
Assay [8] in a line: survival rescue of mitochondrial mutant cells in low glucose, primary screen, MELAS cybrids, Rieske KO mouse fibroblasts, CellTiter-Glo (AID 1508586;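 active = mean z-score across replicates of 1.96 or higher in either the MELAS or the Rieske mutant cell line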;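 also: z relative to plate mean and SD of compound and empty wells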). For orientation: ATP-based viability assays read luminescence as a measure of living cells.
Assay [9] can be described thus: liver-stage malaria parasite growth inhibition, primary screen, cell-based, HepG2, luciferase luminescence, HepG2 viability (AID 624349; in the data active = parasite load remaining mostly below about 12%, no sharp cut-off; inactive = mostly above about 10%;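 also: 100% = mean of DMSO negative control wells on the same plate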). The conditions noted are these: P. berghei liver stage in HepG2, luciferase luminescence, concentration not given here; parasite load remaining: stronger effect = lower value; viability: measured here: HepG2 viability without parasites.
Where [10] appears, read: measured here: relative caspase fold change +Dox/-Dox.
[11] abbreviates: measured here: total cells with miR-34 induction, stronger effect = lower value.
[12] abbreviates: measured here: total cells without miR-34 induction.

Values joined by “and” are separate entries in the source; they are usually repeats but may differ in a detail not shown here. Equal entries are not always repeated. Active and inactive are the calls of the source. Unless noted, no rule for the calls is given here.

Experimental findings from PubChem BioAssay are described below.

The inhibition is the drop in the measured response relative to a control, in per cent. In general, remaining activity refers to the signal under treatment as a percentage of the control signal. Usually viability stands for a read-out of living cells in per cent, often relative to untreated cells.

Regarding `COc1ccc2[nH]c3c(c2c1)CCNC3`, the period change in assay [1] was -0.105 h (inactive). Further, the inhibition in [2] is 1% (inactive). The fluorescence ratio (interference) in assay [3] was 0.9 (inactive). Besides, the remaining activity in assay [4] is 108% (inactive). The results for the fold change in [5] (stronger effect = lower value) and in assay [5] (setting [10]) were 1.02 (inactive) and 0.898, respectively. For the same compound, the cell count is 10400 in [5] (setting [11]) and 10200 in assay [5] (setting [12]). Also, the outcome in assay [6] was inactive. Besides, in assay [7], the z-score was 0.28 (inactive).

For `NC(=O)CN1CC(O)CC1=O` (centres undefined), the period change in assay [1] was 0.03 h (inactive). The inhibition in [2] was -2% (inactive). For the same compound, the fluorescence ratio (interference) in assay [3] is 1 (inactive). In addition, the remaining activity in assay [4] is 115% (inactive). In addition, the fold change in [5] (stronger effect = lower value) is 1.04 (inactive) and 0.877 (inactive); in [5] (setting [10]), 1.56 and 1.01. Moreover, the cell count in [5] (setting [11]) is 10800 and 8840; in assay [5] (setting [12]), 10500 and 10100. The compound was called inactive in [6]. Besides, the z-score was -0.221 (inactive) in [8] (MELAS cybrid survival, CellTiter-Glo 48 h, stronger effect = higher value); -0.154 in assay [8] (Rieske KO mouse fibroblast survival, CellTiter-Glo 72 h); 0.605 (inactive) in assay [7].

As to `CCCN1CCc2cccc3c2[C@H]1Cc1ccc(O)c(O)c1-3`, the period change in assay [1] was 0.32 h (inactive). In [2], the inhibition is -3% (inactive). In addition, the fluorescence ratio (interference) in assay [3] is 1 (inactive). For the same compound, the remaining activity in assay [4] is 109% (inactive). Also, the fold change was 1.06 (inactive) in [5] (stronger effect = lower value) and 0.965 in [5] (setting [10]). Also, the results for the cell count in assay [5] (setting [11]) and in assay [5] (setting [12]) were 7250 and 6850, respectively. Moreover, the call in assay [6] was inactive. Also, the z-score in assay [7] was -1.03 (inactive).

Take `CC12NC(Cc3ccccc31)c1ccccc12` (centres undefined): the period change in [1] was 0.25 h (inactive). The parasite load remaining in assay [9] is 63.2% (inactive). Moreover, in assay [9], the viability was found to be 167%. Moreover, the inhibition in assay [2] was -3% (inactive). Further, in assay [3], the fluorescence ratio (interference) was 0.9 (inactive). For the same compound, the remaining activity in assay [4] is 120% (inactive). Also, the fold change is 1.01 (inactive) and 0.879 (inactive) in assay [5] (stronger effect = lower value); 1.28 and 2.22 in assay [5] (setting [10]). The cell count is 10300 and 11700 in [5] (setting [11]); 10100 and 13300 in [5] (setting [12]). In addition, the outcome in assay [6] was inactive. The z-score in assay [7] was -0.15 (inactive).

As for `CCCn1c(C)c(C(=O)c2cccc3ccccc23)c2ccccc21`, the remaining activity in assay [4] is 107% (inactive). Also, the fold change in assay [5] (stronger effect = lower value) was 0.889 (inactive); in assay [5] (setting [10]) it was 1.38. For the same compound, the cell count came out at 5580 in [5] (setting [11]) and 6280 in [5] (setting [12]).

With `C[C@]12CCC3C(CC[C@H]4C[C@H](O)CC[C@]34C)C1CC[C@@H]2C(=O)CO` (some centres undefined), the period change in assay [1] was 0.065 h (inactive). In assay [2], the inhibition was -2% (inactive). For the same compound, the fluorescence ratio (interference) in assay [3] is 1 (inactive). Further, the remaining activity in assay [4] was 121% (inactive). In addition, the fold change was 1.06 (inactive) in assay [5] (stronger effect = lower value) and 0.876 in assay [5] (setting [10]). Moreover, the values for the cell count in assay [5] (setting [11]) and in [5] (setting [12]) were 10400 and 9790, respectively. The call in assay [6] was inactive. In addition, the z-score in [7] was -0.26 (inactive).

With `NC(N)=Nc1ccc2[nH]c3c(c2c1)C[C@@]1(O)[C@H]2Cc4ccc(O)c5c4[C@@]1(CCN2CC1CC1)[C@H]3O5`, the period change in [1] was -0.11 h (inactive). Further, in assay [2], the inhibition was -6% (inactive). Further, in assay [3], the fluorescence ratio (interference) was 0.9 (inactive). Moreover, in [4], the remaining activity was 86.3% (inactive). Besides, the fold change in assay [5] (stronger effect = lower value) is 1.08 (inactive); in assay [5] (setting [10]), 0.809. Also, the cell count in assay [5] (setting [11]) came out at 9750; in assay [5] (setting [12]), 9000. The call in assay [6] was inactive. Besides, the z-score in [7] is -0.92 (inactive).

As for `NCCCP(=O)(O)O`, the period change in assay [1] was 0.005 h (inactive). Further, the inhibition in assay [2] is -1% (inactive). In addition, the fluorescence ratio (interference) in assay [3] is 1 (inactive). Further, the remaining activity in assay [4] is 111% (inactive). In addition, the fold change in [5] (stronger effect = lower value) was 0.943 (inactive); in assay [5] (setting [10]), 2.14. For the same compound, the results for the cell count in assay [5] (setting [11]) and in assay [5] (setting [12]) were 9360 and 9930, respectively. For the same compound, the result in assay [6] was inactive. Further, the z-score in assay [7] is 0.285 (inactive).

Take `Oc1ccc2c3c1O[C@H]1c4oc5ccccc5c4C[C@@]4(O)C(C2)N(CC2CC2)CCC314` (some centres undefined): the period change in assay [1] is 0.13 h (inactive). Further, in assay [2], the inhibition is -1% (inactive). For the same compound, the fluorescence ratio (interference) in assay [3] was 1 (inactive). The remaining activity in [4] is 97.5% (inactive). Besides, the values for the fold change in assay [5] (stronger effect = lower value) and in assay [5] (setting [10]) were 1.1 (inactive) and 0.785, respectively. The cell count in assay [5] (setting [11]) is 10600; in [5] (setting [12]), 9610. For the same compound, in [6], the result was inactive. In addition, the z-score in assay [7] is -0.595 (inactive).

As for `C[N+](C)(C)CC#CCOC(=O)Nc1cccc(Cl)c1`, the period change in assay [1] was 0.045 h (inactive). Besides, the inhibition in assay [2] is -2% (inactive). In addition, the fluorescence ratio (interference) in assay [3] was 1 (inactive). Besides, the remaining activity in [4] was 123% (inactive). Also, the figures for the fold change in [5] (stronger effect = lower value) and in [5] (setting [10]) were 0.993 (inactive) and 1.89, respectively. Besides, the cell count in assay [5] (setting [11]) came to 10400; in assay [5] (setting [12]), 10500. Further, the outcome in assay [6] was inactive. For the same compound, in [7], the z-score was -0.395 (inactive).

`CN(N=O)c1ccc(O)c(O)c1`: the period change in [1] was -0.025 h (inactive). Besides, in assay [2], the inhibition is 27% (inactive). The fluorescence ratio (interference) in assay [3] is 0.9 (inactive). Further, in assay [4], the remaining activity is 85.2% (inactive). The figures for the fold change in [5] (stronger effect = lower value) and in assay [5] (setting [10]) were 1.13 (inactive) and 0.905, respectively. Further, the results for the cell count in [5] (setting [11]) and in [5] (setting [12]) were 9750 and 8640, respectively. Further, the outcome in [6] was inactive. Further, in assay [7], the z-score was 0.2 (inactive).

`CCS(=O)(=O)Nc1cccc(C(=C2CCCCC2)c2cnc[nH]2)c1`: in [1], the period change was 0.07 h (inactive). The inhibition in assay [2] is 0% (inactive). The fluorescence ratio (interference) in assay [3] was 1 (inactive). Besides, the remaining activity in assay [4] was 108% (inactive). The fold change was 1.11 (inactive) in assay [5] (stronger effect = lower value) and 1.94 in assay [5] (setting [10]). Further, the cell count came out at 8610 in [5] (setting [11]) and 7740 in assay [5] (setting [12]). Also, in assay [6], the call was inactive. Moreover, in assay [7], the z-score was -0.125 (inactive).

For the compound `CCCN(CCC)[C@@H]1CCc2cccc(O)c2C1`, the period change in [1] is -0.075 h (inactive). For the same compound, the inhibition in assay [2] was -5% (inactive). Besides, the fluorescence ratio (interference) in assay [3] was 1 (inactive). Further, the remaining activity in [4] was 102% (inactive). For the same compound, the results for the fold change in [5] (stronger effect = lower value) and in assay [5] (setting [10]) were 1.11 (inactive) and 1.06, respectively. For the same compound, the results for the cell count in assay [5] (setting [11]) and in assay [5] (setting [12]) were 10200 and 9240, respectively. Besides, in assay [6], the call was inactive. Also, the z-score in assay [7] is -0.38 (inactive).

Take `CCCN1CCC[C@@H](c2cccc(O)c2)C1`: the period change in [1] was 0.11 h (inactive). For the same compound, the inhibition in [2] was -3% (inactive). In [3], the fluorescence ratio (interference) was 1 (inactive). Besides, in [4], the remaining activity was 106% (inactive). Moreover, the fold change in assay [5] (stronger effect = lower value) is 0.956 (inactive); in assay [5] (setting [10]) it was 0.986. The cell count in [5] (setting [11]) came out at 9850; in assay [5] (setting [12]) it was 10300. For the same compound, the result in [6] was inactive. The z-score in assay [7] was 0.185 (inactive).
